This note sets out measurements from ChEMBL document CHEMBL1961873, “Compounds: GSK PKIS; Assays: Nanosyn kinase panel” (2012).

The inhibition is the change of the read-out against control, counted positive when it falls.

For experiment [1], the target named is Tyrosine-protein kinase Fyn (Homo sapiens) (UniProt P06241). Particulars: at 1 µM.
The target of experiment [2] is Tyrosine-protein kinase HCK (Homo sapiens) (UniProt P08631). Particulars: at 0.1 µM.
Experiment [3] shares this target. Particulars: at 1 µM.
Experiment [4] deals with Insulin-like growth factor 1 receptor (Homo sapiens) (UniProt P08069). Particulars: at 0.1 µM.
Experiment [5] has the same target. Particulars: at 1 µM.
Experiment [6] addresses Insulin receptor (Homo sapiens) (UniProt P06213). Particulars: at 0.1 µM.
Experiment [7] has the same target. Particulars: at 1 µM.
In experiment [8] the target is Insulin receptor-related protein (Homo sapiens) (UniProt P14616). Particulars: at 0.1 µM.
Experiment [9] shares this target. Particulars: at 1 µM.
For experiment [10], the target named is T1, Tyrosine-protein kinase ITK/TSK (Homo sapiens) (UniProt Q08881).
T1 sequence (whole entry): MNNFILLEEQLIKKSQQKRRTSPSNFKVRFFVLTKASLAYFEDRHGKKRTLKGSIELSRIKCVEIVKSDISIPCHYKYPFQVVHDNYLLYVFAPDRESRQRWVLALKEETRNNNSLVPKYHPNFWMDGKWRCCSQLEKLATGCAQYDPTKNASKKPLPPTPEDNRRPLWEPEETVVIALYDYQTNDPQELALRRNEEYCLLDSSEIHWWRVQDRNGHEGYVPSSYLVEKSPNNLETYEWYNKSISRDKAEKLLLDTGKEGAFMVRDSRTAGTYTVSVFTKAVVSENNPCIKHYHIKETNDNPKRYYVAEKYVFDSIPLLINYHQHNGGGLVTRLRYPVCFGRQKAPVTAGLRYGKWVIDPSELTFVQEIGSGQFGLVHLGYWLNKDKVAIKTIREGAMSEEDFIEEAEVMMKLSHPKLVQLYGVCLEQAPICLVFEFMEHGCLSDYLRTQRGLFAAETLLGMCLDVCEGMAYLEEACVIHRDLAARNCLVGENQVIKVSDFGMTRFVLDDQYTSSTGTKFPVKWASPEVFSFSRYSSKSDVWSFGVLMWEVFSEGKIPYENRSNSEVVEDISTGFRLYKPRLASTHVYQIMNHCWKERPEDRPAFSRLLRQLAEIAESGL
Particulars: at 0.1 µM.

Experiment [11] deals with T1, Tyrosine-protein kinase ITK/TSK (Homo sapiens). Particulars: at 1 µM.
Experiment [12] has as its target Tyrosine-protein kinase JAK1 (Homo sapiens) (UniProt P23458). Particulars: at 0.1 µM.
Experiment [13] shares this target. Particulars: at 1 µM.
The target of experiment [14] is Tyrosine-protein kinase JAK2 (Homo sapiens) (UniProt O60674). Particulars: at 0.1 µM.
The target is the same in experiment [15]. Particulars: at 1 µM.
Experiment [16] deals with T2, Tyrosine-protein kinase JAK3 (Homo sapiens) (UniProt P52333).
T2 sequence (whole entry): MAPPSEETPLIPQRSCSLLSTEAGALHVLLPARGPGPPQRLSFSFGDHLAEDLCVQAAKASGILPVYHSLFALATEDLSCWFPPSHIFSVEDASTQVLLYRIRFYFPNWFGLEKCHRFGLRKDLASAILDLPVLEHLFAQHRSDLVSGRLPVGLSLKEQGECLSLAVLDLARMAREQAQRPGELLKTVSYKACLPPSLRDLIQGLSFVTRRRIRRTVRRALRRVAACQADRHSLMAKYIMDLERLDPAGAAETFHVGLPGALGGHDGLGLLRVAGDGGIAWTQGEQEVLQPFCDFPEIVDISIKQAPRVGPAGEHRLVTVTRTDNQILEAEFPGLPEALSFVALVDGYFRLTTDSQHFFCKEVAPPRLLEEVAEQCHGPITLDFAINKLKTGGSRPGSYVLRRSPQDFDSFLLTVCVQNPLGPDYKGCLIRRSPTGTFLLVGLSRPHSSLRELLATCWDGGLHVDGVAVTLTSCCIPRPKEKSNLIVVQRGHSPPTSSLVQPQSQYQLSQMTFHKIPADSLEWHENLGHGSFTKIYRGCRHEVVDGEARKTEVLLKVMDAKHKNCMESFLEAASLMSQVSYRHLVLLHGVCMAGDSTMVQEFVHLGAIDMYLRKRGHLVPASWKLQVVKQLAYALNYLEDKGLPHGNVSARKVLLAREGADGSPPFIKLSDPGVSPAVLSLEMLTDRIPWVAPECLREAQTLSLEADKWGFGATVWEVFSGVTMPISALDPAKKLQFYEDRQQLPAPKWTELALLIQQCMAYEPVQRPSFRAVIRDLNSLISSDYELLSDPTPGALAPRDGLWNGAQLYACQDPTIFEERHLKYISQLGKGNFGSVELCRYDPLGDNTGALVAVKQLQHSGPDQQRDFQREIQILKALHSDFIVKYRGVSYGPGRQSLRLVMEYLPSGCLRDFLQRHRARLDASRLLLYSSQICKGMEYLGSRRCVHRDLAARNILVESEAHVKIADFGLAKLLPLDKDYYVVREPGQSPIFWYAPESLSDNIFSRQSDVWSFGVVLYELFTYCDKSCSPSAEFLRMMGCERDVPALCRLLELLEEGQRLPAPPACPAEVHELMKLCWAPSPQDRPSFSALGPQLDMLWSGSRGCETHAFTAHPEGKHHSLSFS
Particulars: at 0.1 µM.

The target of experiment [17] is T2, Tyrosine-protein kinase JAK3 (Homo sapiens). Particulars: at 1 µM.
For experiment [18], the target named is Vascular endothelial growth factor receptor 2 (Homo sapiens) (UniProt P35968). Particulars: at 0.1 µM.
Experiment [19] shares this target. Particulars: at 1 µM.
Experiment [20] concerns the target Mast/stem cell growth factor receptor Kit (Homo sapiens) (UniProt P10721). Particulars: at 0.1 µM.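 Further: values are mean inhibition of KIT, from the GSK PKIS dataset.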

Chain of Insulin receptor-related protein (Homo sapiens) (P14616 27-742 limits assumed): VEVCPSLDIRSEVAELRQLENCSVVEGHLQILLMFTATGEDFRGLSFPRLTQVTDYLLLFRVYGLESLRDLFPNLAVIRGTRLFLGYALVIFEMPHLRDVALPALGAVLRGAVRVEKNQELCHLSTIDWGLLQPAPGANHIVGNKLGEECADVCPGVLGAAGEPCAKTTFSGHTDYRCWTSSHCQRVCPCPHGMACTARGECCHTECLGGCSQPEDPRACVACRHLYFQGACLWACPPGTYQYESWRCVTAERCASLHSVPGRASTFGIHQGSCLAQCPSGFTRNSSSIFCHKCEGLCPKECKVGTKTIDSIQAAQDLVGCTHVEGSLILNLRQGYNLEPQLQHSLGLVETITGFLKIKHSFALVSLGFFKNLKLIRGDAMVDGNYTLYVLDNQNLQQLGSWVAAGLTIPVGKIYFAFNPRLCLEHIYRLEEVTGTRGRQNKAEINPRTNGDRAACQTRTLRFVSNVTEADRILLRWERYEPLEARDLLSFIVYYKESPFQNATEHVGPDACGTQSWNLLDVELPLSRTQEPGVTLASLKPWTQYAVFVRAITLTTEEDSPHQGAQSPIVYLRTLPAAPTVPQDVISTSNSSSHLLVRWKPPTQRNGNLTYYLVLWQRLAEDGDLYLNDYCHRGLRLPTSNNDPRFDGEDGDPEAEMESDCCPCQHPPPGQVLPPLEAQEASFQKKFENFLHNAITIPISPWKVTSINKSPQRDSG
Chain of Insulin receptor-related protein (Homo sapiens) (P14616 747-1297 limits assumed): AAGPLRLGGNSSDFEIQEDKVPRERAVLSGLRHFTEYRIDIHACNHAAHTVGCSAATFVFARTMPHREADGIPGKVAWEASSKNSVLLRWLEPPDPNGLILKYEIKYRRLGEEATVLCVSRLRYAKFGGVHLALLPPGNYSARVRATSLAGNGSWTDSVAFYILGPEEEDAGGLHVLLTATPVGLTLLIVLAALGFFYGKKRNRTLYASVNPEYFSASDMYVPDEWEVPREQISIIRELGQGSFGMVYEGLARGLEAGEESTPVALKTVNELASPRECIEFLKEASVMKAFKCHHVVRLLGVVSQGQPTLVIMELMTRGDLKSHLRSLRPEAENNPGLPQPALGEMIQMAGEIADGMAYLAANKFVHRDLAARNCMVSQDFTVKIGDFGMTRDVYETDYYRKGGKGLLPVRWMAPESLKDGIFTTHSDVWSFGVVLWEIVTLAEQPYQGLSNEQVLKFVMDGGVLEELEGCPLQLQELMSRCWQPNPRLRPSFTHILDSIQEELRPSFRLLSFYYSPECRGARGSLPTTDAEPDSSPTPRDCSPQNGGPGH
Chain of Tyrosine-protein kinase JAK2 (Homo sapiens) (O60674 whole entry): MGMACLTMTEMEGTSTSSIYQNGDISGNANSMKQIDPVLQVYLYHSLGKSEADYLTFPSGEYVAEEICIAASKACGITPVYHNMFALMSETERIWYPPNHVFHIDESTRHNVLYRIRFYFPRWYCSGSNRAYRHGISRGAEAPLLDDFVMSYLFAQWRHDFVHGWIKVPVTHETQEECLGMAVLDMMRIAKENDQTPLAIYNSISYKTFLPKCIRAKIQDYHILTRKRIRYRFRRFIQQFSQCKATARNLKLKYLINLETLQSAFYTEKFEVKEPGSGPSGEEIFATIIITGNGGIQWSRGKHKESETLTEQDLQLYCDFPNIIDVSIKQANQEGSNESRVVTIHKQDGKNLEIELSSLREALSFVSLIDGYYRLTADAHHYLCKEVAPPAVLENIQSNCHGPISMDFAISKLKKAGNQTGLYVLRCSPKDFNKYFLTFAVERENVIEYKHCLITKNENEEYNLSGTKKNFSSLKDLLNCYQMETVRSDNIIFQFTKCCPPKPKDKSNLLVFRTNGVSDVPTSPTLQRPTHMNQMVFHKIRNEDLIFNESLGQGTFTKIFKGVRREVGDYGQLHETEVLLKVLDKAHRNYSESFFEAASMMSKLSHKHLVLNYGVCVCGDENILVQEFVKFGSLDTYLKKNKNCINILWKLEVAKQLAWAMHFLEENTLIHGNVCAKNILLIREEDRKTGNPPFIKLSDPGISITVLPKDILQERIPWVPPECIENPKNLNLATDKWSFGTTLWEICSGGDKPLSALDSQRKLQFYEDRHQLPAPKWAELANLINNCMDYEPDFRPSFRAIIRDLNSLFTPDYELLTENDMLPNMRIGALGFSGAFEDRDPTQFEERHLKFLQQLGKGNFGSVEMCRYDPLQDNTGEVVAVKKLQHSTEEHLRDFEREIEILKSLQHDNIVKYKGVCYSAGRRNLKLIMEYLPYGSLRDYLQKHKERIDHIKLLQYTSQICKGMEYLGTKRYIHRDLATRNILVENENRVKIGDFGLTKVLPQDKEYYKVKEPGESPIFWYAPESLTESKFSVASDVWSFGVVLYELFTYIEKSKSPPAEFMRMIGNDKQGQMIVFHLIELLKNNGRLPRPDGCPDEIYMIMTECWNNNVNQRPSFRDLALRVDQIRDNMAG
Chain of Tyrosine-protein kinase HCK (Homo sapiens) (P08631 2-526 limits assumed): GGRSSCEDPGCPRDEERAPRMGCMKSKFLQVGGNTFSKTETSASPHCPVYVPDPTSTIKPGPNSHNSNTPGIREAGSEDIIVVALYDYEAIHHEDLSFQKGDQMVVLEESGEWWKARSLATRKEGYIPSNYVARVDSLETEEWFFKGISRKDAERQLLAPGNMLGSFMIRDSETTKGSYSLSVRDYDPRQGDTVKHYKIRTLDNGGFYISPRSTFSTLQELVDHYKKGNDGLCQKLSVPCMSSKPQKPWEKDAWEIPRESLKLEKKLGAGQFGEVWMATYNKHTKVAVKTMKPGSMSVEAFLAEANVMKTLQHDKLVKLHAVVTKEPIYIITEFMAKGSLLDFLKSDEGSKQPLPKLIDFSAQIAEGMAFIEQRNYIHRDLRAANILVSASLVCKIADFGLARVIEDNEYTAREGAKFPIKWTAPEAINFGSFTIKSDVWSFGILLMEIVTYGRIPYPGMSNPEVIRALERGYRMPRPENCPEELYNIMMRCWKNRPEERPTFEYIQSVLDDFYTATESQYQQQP
Chain of Tyrosine-protein kinase JAK1 (Homo sapiens) (P23458 whole entry): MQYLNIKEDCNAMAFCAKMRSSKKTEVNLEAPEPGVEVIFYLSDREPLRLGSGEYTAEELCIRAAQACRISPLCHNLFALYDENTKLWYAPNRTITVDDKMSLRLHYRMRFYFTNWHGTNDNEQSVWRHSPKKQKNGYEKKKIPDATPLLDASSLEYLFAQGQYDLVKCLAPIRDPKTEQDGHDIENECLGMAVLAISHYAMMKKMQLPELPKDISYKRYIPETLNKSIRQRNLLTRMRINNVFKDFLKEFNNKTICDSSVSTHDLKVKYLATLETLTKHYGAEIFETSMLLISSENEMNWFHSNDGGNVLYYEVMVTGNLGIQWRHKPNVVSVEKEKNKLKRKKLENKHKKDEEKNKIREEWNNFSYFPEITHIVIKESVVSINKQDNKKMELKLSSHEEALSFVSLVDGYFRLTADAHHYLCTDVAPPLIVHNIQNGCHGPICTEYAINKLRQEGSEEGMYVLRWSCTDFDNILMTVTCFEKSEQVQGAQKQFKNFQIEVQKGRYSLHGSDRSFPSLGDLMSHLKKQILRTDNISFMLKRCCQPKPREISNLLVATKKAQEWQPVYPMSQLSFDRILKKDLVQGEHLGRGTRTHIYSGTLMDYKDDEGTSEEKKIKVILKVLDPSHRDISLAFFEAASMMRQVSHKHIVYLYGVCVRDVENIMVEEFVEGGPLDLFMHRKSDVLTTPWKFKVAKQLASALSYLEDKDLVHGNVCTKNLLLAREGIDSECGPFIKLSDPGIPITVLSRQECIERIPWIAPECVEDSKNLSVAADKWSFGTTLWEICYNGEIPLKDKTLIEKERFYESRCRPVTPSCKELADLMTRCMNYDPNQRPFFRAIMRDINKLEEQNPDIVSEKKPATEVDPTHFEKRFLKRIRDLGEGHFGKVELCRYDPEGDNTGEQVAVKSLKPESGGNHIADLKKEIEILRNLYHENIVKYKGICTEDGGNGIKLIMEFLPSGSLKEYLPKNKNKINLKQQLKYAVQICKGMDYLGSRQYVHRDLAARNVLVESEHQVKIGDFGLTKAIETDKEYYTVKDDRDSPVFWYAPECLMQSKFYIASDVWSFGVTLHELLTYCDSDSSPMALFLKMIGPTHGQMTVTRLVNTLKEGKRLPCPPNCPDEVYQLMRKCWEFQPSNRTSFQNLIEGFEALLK
Chain of Mast/stem cell growth factor receptor Kit (Homo sapiens) (P10721 whole entry): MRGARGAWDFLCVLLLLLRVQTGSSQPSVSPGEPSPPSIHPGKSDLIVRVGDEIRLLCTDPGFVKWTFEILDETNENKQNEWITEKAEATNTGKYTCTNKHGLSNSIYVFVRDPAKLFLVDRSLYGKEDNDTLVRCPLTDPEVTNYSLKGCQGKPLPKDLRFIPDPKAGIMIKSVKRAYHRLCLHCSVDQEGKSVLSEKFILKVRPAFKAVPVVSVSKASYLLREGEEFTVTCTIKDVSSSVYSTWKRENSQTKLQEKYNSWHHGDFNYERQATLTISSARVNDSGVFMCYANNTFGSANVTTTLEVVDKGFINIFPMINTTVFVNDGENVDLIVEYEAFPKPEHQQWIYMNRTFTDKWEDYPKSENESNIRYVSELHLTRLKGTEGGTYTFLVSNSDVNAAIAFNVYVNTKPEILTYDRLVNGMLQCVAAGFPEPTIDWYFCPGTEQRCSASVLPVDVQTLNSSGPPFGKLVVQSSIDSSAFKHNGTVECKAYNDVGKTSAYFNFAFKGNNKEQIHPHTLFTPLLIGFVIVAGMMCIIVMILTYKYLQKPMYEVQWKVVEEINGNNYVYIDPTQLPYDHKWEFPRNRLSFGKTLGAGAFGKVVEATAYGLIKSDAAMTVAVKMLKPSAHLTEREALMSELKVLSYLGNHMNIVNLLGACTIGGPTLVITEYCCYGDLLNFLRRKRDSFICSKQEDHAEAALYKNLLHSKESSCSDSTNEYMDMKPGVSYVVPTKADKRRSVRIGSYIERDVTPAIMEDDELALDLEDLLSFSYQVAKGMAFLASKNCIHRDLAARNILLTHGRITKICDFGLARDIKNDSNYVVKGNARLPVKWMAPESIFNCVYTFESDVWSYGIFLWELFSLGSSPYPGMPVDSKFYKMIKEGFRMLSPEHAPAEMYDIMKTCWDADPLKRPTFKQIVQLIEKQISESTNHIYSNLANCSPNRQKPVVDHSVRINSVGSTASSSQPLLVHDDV

As to `COC(=O)Nc1nc2cc(Oc3cccc(NC(=O)Nc4cc(C(F)(F)F)ccc4F)c3)ccc2[nH]1`, the inhibition in experiment [1] was 7.79%; in [2], 1.11%; in experiment [3] it was 7.7%; in experiment [4] it was -1.77%; in experiment [5], -0.89%; in [6], 2.67%. Moreover, the inhibition in [7] was 2.78%; in experiment [8] it was -1.56%; in experiment [9], -0.86%; in [10], 0.34%; in [11] it was 0.67%; in experiment [12] it was 0.78%. Besides, the inhibition was 4.36% in [13]; -0.5% in experiment [14]; -0.07% in experiment [15]; 1.1% in experiment [16]; 2.02% in experiment [17]; 19.1% in [18]. Besides, the inhibition in experiment [19] worked out at 63.5%; in experiment [20], 4.16%.
For the compound `NS(=O)(=O)c1cccc(-c2ccc3c(NC(=O)C4CC4)n[nH]c3c2)c1`, the inhibition in experiment [1] was 2.4%; in experiment [2], -0.53%; in experiment [3], 1.86%; in [4], -0.13%; in experiment [5] it was 3.51%; in [6], 3.15%. In addition, the inhibition in [7] is -0.25%; in [8], -2.37%; in [9], -1.21%; in [10] it was -0.53%; in experiment [11] it was 0.22%; in [13] it was -4.88%. Also, the inhibition in [14] was -0.14%; in experiment [15], -1.18%; in [16], -0.5%; in [17], 1.58%; in [18], 0.44%; in [19], 6.32%. The inhibition in experiment [20] is -1.56%.
For the compound `Nc1ncnc2occ(-c3ccc(NC(=O)Nc4cc(C(F)(F)F)cc(C(F)(F)F)c4)cc3)c12`, the inhibition in [1] was 10.3%; in [2], 6.07%; in [3] it was 27.1%; in [4], 1.24%; in experiment [5], 7.12%; in experiment [6] it was -4.81%. Also, the inhibition is 6.05% in experiment [7]; 5.56% in experiment [8]; 2.23% in experiment [9]; 1.65% in [10]; 11.2% in experiment [11]; -0.74% in [12]. Further, the inhibition in [14] was found to be 0.74%; in experiment [15], 1.44%; in experiment [16], 0.06%; in [17] it was 0.78%; in experiment [18] it was 46.7%; in [19], 68.2%. Moreover, in [20], the inhibition was determined as 29%.
As to `COc1cccc(-n2ncc3c(N/N=C/c4cccc(F)c4)ncnc32)c1`, the inhibition is 31.5% in [1]; 5.13% in [2]; 20.8% in [3]; -6.82% in experiment [4]; -4.04% in experiment [5]; 6.33% in experiment [6]. For the same compound, the inhibition is 5.41% in experiment [7]; 0.81% in [8]; 0.48% in [9]; -3.25% in [10]; -2.13% in experiment [11]; 2.37% in experiment [12]. Moreover, the inhibition in experiment [13] is 2.01%; in [14], 1.22%; in experiment [15] it was 1.44%; in experiment [16] it was -4.29%; in experiment [17], 0.79%; in experiment [18], 10.1%. Besides, the inhibition in experiment [19] amounted to 34.1%; in experiment [20], 3.25%.
Take `CCn1c(-c2nonc2N)nc2c(C#CC(C)(C)O)nc(OC[C@@H](N)c3ccccc3)cc21`: the inhibition in [1] is 2.07%; in [2], 5.84%; in experiment [3], 11.9%; in [4], 1.67%; in experiment [5], 1.05%; in [6] it was -0.22%. Besides, the inhibition is -0.5% in experiment [7]; 0.45% in experiment [8]; 1.06% in experiment [9]; 0.21% in experiment [10]; 0.95% in experiment [11]; -3.77% in experiment [12]. Further, the inhibition was determined as 2.1% in experiment [13]; 0.33% in experiment [14]; 6.32% in experiment [15]; 1.24% in [16]; 4.39% in [17]; 35.1% in [18]. For the same compound, the values for the inhibition in [19] and in [20] were 71.2% and -1.3%, respectively.
Regarding `Nc1nc(-c2ccccn2)c(-c2ccc3ncccc3n2)s1`, the inhibition is -0.24% in experiment [1]; 2.25% in experiment [2]; 6.89% in experiment [3]; 3.05% in [4]; 3.2% in [5]; 2.46% in [6]. Moreover, the inhibition in experiment [7] is 1.2%; in experiment [8], 2.58%; in [9], 2.92%; in experiment [10], 1.05%; in experiment [11], 2.48%; in experiment [12], 0.52%. Moreover, the inhibition in [13] is 4.22%; in experiment [14], -0.07%; in experiment [15], 2%; in [16], -1.07%; in experiment [17], -0.57%; in experiment [18], 3.52%. Moreover, the inhibition in experiment [19] stood at 8.02%; in experiment [20], 3.79%.
Consider `CCCN1CCC(Oc2cc(Nc3nc(Nc4cccc(F)c4C(N)=O)c4cc[nH]c4n3)c(OC)cc2Cl)CC1`, for which the inhibition was determined as 3.01% in [1]; 4.1% in experiment [2]; 7.31% in experiment [3]; 57.2% in experiment [4]; 91.8% in [5]; 64% in [6]. For the same compound, the inhibition was 88% in [7]; 4.74% in experiment [8]; 37.6% in [9]; 0.65% in experiment [10]; 1.18% in [11]; -1.95% in experiment [12]. The inhibition was -2.49% in experiment [13]; 0.96% in experiment [14]; 1.42% in experiment [15]; 0.62% in [16]; 1.56% in [17]; 9.18% in experiment [18]. For the same compound, the inhibition in experiment [19] was 18.5%; in [20] it was -0.76%.
